Among the data in PubChem BioAssay (Tox21) are outcome and Potency values, retold here.

Experiment [1] in a line: qHTS assay to test for compound auto fluorescence at 535 nm (green) in HEK293 cells (AID 720680).
Experiment [2] in a line: qHTS assay to test for compound auto fluorescence at 460 nm (blue) in HEK293 cell free culture (AID 720681). Summed up:
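Test compounds were pinned into cell-free culture medium (DMEM with 10% FBS) and fluorescence was read directly at Ex/Em 405/460 nm. Signals were expressed as fluorescence equivalents of triamterene, with DMSO vehicle as control.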
On the technique in general: Quantitative high-throughput screening tests each substance at several concentrations.

A short description of experiment [3]: qHTS assay to test for compound auto fluorescence at 535 nm (green) in HEK293 cell free culture (AID 720682). Summed up:
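Fluorescein serves as the green reference fluorophore; each compound's intrinsic emission at 535 nm (excitation 485 nm) is reported as an equivalent amount of that dye, measured in serum-containing DMEM without cells.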

Experiment [4] in a line: qHTS assay to test for compound auto fluorescence at 590 nm (red) in HEK293 cell free culture (AID 720683). Summed up:
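Tox21 10K library compounds were pinned into cell-free DMEM with 10% FBS and fluorescence was read at excitation 540 nm. Activity is expressed as Rose Bengal sodium equivalency.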

Experiment [5] can be described thus: qHTS assay to test for compound auto fluorescence at 590 nm (red) in HepG2 cell free culture (AID 720684). Summed up: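 Red fluorescence (540 nm excitation, 590 nm emission) was measured after compound transfer into cell-free MEM supplemented with 10% FBS. Values are equivalencies against Rose Bengal sodium.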
Experiment [6] in a line: qHTS assay to test for compound auto fluorescence at 460 nm (blue) in HepG2 cell free culture (AID 720685). Summed up:
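Compound (23 nL) or DMSO pinned into cell-free MEM with 10% FBS; blue fluorescence read at 405/460 nm excitation/emission, expressed as auto-fluorescence equivalency to triamterene.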

The nature of experiment [7]: qHTS assay to test for compound auto fluorescence at 535 nm (green) in HepG2 cell free culture (AID 720686).
Experiment [8] is described as follows: qHTS assay to test for compound auto fluorescence at 460 nm (blue) in HepG2 cells (AID 720687). Summed up:
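Cells (2,000/well in MEM with 10% FBS) attached overnight at 37 C, then were exposed to compound or DMSO for 1 hr at 37 C, 5% CO2. Fluorescence read at Ex/Em 405/460 nm, expressed as triamterene-equivalent signal.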

Experiment [9] can be described thus: qHTS assay for identifying genotoxic compounds that show differential cytotoxicity against isogenic chicken DT40 cell lines with known DNA damage response pathways - wild type cell line (AID 743012). Further: nearly all actives have a fitted effect of over 60% in size. Further: potency means the concentration at half of the fitted maximal effect. The method in brief:
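Using parental DT40 (300 cells/well), compounds delivered in DMSO incubate 40 h at 37 C/5% CO2. CellTiter-Glo reagent then stands 30 min at room temperature, and luminescence gives cell viability.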

The nature of experiment [10]: qHTS assay for identifying genotoxic compounds that show differential cytotoxicity against isogenic chicken DT40 cell lines with known DNA damage response pathways - Rev3 mutant cell line (AID 743014). Further: nearly all actives have a fitted effect of over 55% in size. Further: potency means the concentration at half of the fitted maximal effect.
Experiment [11] is described as follows: qHTS assay for identifying genotoxic compounds that show differential cytotoxicity against isogenic chicken DT40 cell lines with known DNA damage response pathways - Rad54/Ku70 mutant cell line (AID 743015). Further: nearly all actives have a fitted effect of over 60% in size. Further: potency means the concentration at half of the fitted maximal effect.
Experiment [12] concerns the target Androgen receptor (Homo sapiens) (UniProt P10275). Description: qHTS assay to identify small molecule agonists of the androgen receptor (AR) signaling pathway using the MDA cell line (AID 743040; further: nearly all actives have a fitted effect of over 20% in size). The method in brief: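 MDA-kb2 breast carcinoma cells stably carrying an MMTV-driven luciferase reporter (AR- and GR-responsive) were seeded and held 5 h at 37C, 0% CO2, then exposed to compounds in DMSO for 16 h. Luminescence was read 30 min after ONE-Glo addition.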

The target is the same in experiment [13]. Kind of experiment: qHTS assay to identify small molecule antagonists of the androgen receptor (AR) signaling pathway using the MDA cell line (AID 743042; further: nearly all actives have a fitted effect of over 55% in size; further: potency means the concentration at half of the fitted maximal effect). The method in brief: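 MDA-kb2 cells (human breast carcinoma, stably carrying an MMTV-luciferase reporter responsive to AR and GR) were plated at 3,000 cells/well and preincubated 5 hr at 37C, then given compound plus R1881 agonist for 16 h. ONE-Glo luminescence was read.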

Experiment [14] is described as follows: qHTS assay to identify small molecule antagonists of the androgen receptor (AR) signaling pathway - cell viability counter screen (AID 743033; further: nearly all actives have a fitted effect of over 45% in size; further: potency means the concentration at half of the fitted maximal effect).
Experiment [15] in a line: qHTS assay to identify small molecule antagonists of the androgen receptor (AR) signaling pathway using the MDA cell line - cell viability counter screen (AID 743041; further: nearly all actives have a fitted effect of over 45% in size). The method in brief:
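MDA-kb2 AR-luc human breast carcinoma cells (MMTV-luciferase, AR/GR responsive) were treated with compounds plus R1881 agonist for 16 h at 37 °C. Viability was read as CellTiter-Fluor fluorescence in the same wells as the reporter assay.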

A short description of experiment [16]: qHTS assay to identify small molecule antagonists of the glucocorticoid receptor (GR) signaling pathway - cell viability counter screen (AID 720693). Further: nearly all actives have a fitted effect of over 55% in size.
The target in experiment [17] is Androgen receptor (Homo sapiens) (UniProt P10275). Kind of experiment: qHTS assay to identify small molecule antagonists of the androgen receptor (AR) signaling pathway (AID 743035; active means well fitted inhibition curve with a large enough effect in the signal ratio in the repeat runs, not every such curve was filed as active; the % refers to the signal ratio; further: potency means the concentration at half of the fitted maximal effect). Summed up: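 Using qHTS, AR-UAS-bla GripTite HEK293 cells received compound, then R1881, and were cultured 16 h at 37C/5% CO2 before a 2 h room-temperature LiveBLAzer B/G FRET substrate step and fluorescence measurement.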

Experiment [18] deals with Glucocorticoid receptor (Homo sapiens) (UniProt P04150). Description: qHTS assay to identify small molecule agonists of the glucocorticoid receptor (GR) signaling pathway (AID 720691; active means well fitted activation curve with a large enough effect in the signal ratio in the repeat runs, not every such curve was filed as active; the % refers to the signal ratio; further: potency means the concentration at half of the fitted maximal effect). To be noted: GR-bla HeLa, beta-lactamase reporter ratio, 18 h; activation: at 62.4 µM (top of the series). Summed up: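 Reporter read-out: fluorescence intensity following 2 h room-temperature LiveBLAzer B/G FRET substrate loading. Prior step: GR-bla HeLa cells held 4 h, then treated 18 h at 37 C.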

Where “and” joins values, the source holds several entries; their conditions need not be identical. Equal values may be shown once. Inconclusive results are not listed. A structure can be active in one record and inactive in another. Calls of active or inactive are those of the source. Unless noted, the call rests on the fitted dose curve; in most records, active means well fitted curve in the direction sought with a large enough effect in the repeat runs; inconclusive means weak or mixed curves; inactive means no such curve, though single readings can be large; an effect the other way counts as inactive or inconclusive.

Sequence of Androgen receptor (Homo sapiens) (P10275 whole entry, looked up): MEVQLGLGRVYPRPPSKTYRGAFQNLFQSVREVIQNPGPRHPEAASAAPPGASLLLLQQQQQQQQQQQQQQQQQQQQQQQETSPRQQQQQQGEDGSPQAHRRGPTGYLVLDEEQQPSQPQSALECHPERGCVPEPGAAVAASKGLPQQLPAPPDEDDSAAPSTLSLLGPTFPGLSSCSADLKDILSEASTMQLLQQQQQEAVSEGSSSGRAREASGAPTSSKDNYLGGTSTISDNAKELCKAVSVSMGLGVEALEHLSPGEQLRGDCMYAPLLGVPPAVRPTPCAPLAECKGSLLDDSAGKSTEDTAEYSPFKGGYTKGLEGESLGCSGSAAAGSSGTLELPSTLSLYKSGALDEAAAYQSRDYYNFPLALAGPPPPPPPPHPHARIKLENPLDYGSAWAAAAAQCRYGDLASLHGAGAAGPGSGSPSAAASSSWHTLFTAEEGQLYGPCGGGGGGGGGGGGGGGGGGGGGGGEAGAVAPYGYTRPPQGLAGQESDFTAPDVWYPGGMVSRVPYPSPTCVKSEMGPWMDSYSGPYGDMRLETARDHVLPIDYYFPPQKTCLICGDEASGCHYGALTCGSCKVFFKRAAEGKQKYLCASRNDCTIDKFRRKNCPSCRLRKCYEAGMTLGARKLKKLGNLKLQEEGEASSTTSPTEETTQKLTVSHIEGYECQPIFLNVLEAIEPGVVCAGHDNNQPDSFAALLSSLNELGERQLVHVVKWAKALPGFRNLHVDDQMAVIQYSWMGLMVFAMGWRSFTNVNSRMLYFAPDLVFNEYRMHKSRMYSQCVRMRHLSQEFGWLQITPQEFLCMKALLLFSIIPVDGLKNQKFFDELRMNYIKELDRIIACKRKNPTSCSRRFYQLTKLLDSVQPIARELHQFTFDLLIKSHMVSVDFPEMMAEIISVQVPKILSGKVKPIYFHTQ
Sequence of Glucocorticoid receptor (Homo sapiens) (P04150 whole entry, looked up): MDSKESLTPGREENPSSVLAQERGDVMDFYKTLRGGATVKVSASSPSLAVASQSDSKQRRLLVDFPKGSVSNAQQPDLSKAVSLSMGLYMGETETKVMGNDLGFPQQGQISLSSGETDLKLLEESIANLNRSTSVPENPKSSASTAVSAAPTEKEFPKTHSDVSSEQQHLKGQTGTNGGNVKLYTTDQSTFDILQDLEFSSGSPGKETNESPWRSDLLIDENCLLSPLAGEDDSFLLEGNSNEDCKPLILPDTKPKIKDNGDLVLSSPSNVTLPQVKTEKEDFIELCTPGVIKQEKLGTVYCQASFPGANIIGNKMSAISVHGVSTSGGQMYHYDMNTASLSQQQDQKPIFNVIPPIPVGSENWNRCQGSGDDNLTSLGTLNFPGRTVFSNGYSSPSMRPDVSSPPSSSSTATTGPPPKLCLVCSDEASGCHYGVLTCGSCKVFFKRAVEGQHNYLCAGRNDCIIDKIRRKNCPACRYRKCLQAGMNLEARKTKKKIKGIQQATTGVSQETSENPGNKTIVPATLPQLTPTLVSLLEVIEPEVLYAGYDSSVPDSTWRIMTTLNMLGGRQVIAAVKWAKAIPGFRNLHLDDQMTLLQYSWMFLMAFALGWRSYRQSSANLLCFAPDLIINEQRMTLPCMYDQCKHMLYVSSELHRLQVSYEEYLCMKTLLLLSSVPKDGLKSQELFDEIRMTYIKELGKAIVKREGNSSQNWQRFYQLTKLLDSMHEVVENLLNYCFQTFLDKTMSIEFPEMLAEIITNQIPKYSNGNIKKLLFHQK

As for `CCN1CCC2(CC1)COc1cc3c(cc12)N(C(=O)c1ccc(-c2ccc(-c4nnc(C)o4)cc2C)cc1)CC3`, the result in experiment [1], in [3], in [4], in [5] and in experiment [12] was inactive. Besides, the Potency entry in experiment [2], in [6], in [7] and in experiment [8] was “inactive” in each case. For the same molecule, the Potency in experiment [9] is 1.26 µM (active); in experiment [10], 1.42 µM (active); in experiment [11], 1 µM (active); in experiment [13], 63.3 µM (active).
For `O=C(O)[C@H](O)[C@@H](O)C(=O)O`, the molecule was called inactive in experiment [1], in [3], in [4] and in experiment [5]. The Potency result in [2], in experiment [6], in [7], in [8], in experiment [9] and in experiment [10] was “inactive” in each case. Besides, the Potency result in [11], in experiment [14] and in experiment [15] was “inactive” in each case.
Regarding `Nc1c(Cl)c(Cl)c(Cl)c(Cl)c1Cl`, the result in [1], in [3], in experiment [4], in [5] and in experiment [12] was inactive. Also, the Potency entry in experiment [6], in experiment [7], in experiment [8], in [16], in experiment [11] and in [14] was “inactive” throughout. In [13], the Potency entry is “inactive”.
As for `CC(C)N(C(=O)SC/C(Cl)=C/Cl)C(C)C`, the result in experiment [1], in experiment [3], in [4] and in [5] was inactive. The Potency result in experiment [2], in [6], in [7], in experiment [8], in experiment [9] and in experiment [10] was “inactive” throughout. Moreover, the Potency result in experiment [11], in [14] and in [15] was “inactive” each time.
With `c1ccc2c(c1)cc1ccc3cccc4ccc2c1c34`, the call in experiment [1], in experiment [3], in experiment [4] and in experiment [5] was inactive. Also, the Potency result in experiment [2], in experiment [7], in experiment [9], in [10] and in experiment [14] was “inactive” in each case.
`C1=CCC=C1`: the call in experiment [1], in [3], in experiment [4] and in experiment [5] was inactive. The Potency entry in experiment [7], in experiment [16], in experiment [9], in experiment [10], in experiment [11] and in experiment [14] was “inactive” throughout. In addition, the Potency result in experiment [15] is “inactive”.
Take `CC(=O)[O-].CC(=O)[O-].[Co+2]`: the molecule was called inactive in experiment [1], in [3], in experiment [4] and in experiment [5]. The Potency result in experiment [2], in experiment [6], in experiment [7], in [8], in experiment [9] and in [10] was “inactive” throughout. The Potency result in [11], in experiment [14] and in [15] was “inactive” each time.
For `CC1(C)C(C=C(Cl)Cl)C1C(=O)OC(C#N)c1ccc(F)c(Oc2ccccc2)c1` (configuration not stated), the call in experiment [1], in [3], in [4] and in [5] was inactive. Besides, the Potency entry in experiment [2], in experiment [6], in experiment [7], in experiment [8], in experiment [9] and in [10] was “inactive” each time. In addition, the Potency result in experiment [14] and in experiment [15] was “inactive” throughout.
Take `C#CCC1=C(C)C(OC(=O)C2C(C=C(C)C)C2(C)C)CC1=O` (configuration not stated): the result in experiment [1], in [3], in experiment [4] and in experiment [5] was inactive. Also, the Potency result in experiment [2], in experiment [6], in [7], in experiment [8] and in experiment [15] was “inactive” throughout. For the same molecule, the Potency in [9] is 19.2 µM (active); in experiment [10], 30.4 µM (active); in experiment [11] it was 30.4 µM (active).
For the molecule `O=C1C2(Cl)C3(Cl)C4(Cl)C(Cl)(Cl)C5(Cl)C3(Cl)C1(Cl)C5(Cl)C24Cl` (configuration not stated), the molecule was classed as inactive in experiment [1], in experiment [3], in experiment [4], in experiment [5] and in experiment [12]. Besides, the Potency result in experiment [2], in experiment [6], in [7] and in [8] was “inactive” in each case. Besides, the Potency in experiment [9] was 30.1 µM (active) and 29.3 µM (active); in experiment [10], 13.5 µM (active) and 32.9 µM (active); in [11], 19 µM (active) and 26.1 µM (active); in [14], 38.3 µM (active) and 46.9 µM (active); in [17] it was 23.5 µM (active); in [13], 60.1 µM (active).
As for `O=S1OCC2C(CO1)C1(Cl)C(Cl)=C(Cl)C2(Cl)C1(Cl)Cl` (configuration not stated), the molecule was called inactive in [1], in [3], in experiment [4], in [5] and in experiment [12]. Moreover, the Potency entry in experiment [2], in [6], in experiment [7], in experiment [8] and in [15] was “inactive” in each case. The Potency was 54.5 µM (active) and 24.3 µM (active) in experiment [9]; 30.7 µM (active) and 34.3 µM (active) in experiment [10]; 48.6 µM (active) and 48.5 µM (active) in experiment [11]; 49 µM (active) in experiment [14]; 38.9 µM (active) and 48.9 µM (active) in experiment [17].
Take `CCCCN(CCCC)C(=S)S`: the outcome in experiment [1], in experiment [3], in experiment [4] and in [5] was inactive. The Potency entry in experiment [2], in experiment [6], in experiment [7], in [8] and in experiment [10] was “inactive” in each case.
On to `[O-][Cl+3]([O-])([O-])O`, for which the outcome in experiment [1], in experiment [3], in [4] and in experiment [5] was inactive. Besides, the Potency result in [2], in experiment [6], in [7], in experiment [8], in experiment [9] and in experiment [10] was “inactive” in each case. Also, the Potency result in [11], in [14] and in experiment [15] was “inactive” in each case.
For `CSSC`, the result in [1], in [3], in [4] and in experiment [5] was inactive. The Potency entry in experiment [2], in experiment [6], in experiment [7], in experiment [8], in [9] and in [11] was “inactive” each time. In addition, the Potency result in experiment [14] and in experiment [15] was “inactive” throughout.
Regarding `C[C@]12C/C(=C/O)C(=O)C[C@@H]1CC[C@@H]1[C@@H]2CC[C@@]2(C)[C@H]1CC[C@]2(C)O`, the molecule was called inactive in experiment [1], in experiment [3], in experiment [4] and in experiment [5]. In addition, the Potency result in experiment [2], in [6], in experiment [7] and in experiment [8] was “inactive” throughout. Moreover, the Potency was 29.8 µM (active) in experiment [9]; 49 µM (active) in experiment [10]; “inactive and 44.1 µM (active)” in [14].
Take `O.O.O.O=C([O-])[C@H]([O-])[C@@H]([O-])C(=O)[O-].O=C([O-])[C@H]([O-])[C@@H]([O-])C(=O)[O-].[K+].[K+].[Sb+3].[Sb+3]`: the molecule was classed as inactive in experiment [1], in experiment [3], in experiment [4] and in [5]. In addition, the Potency result in [2], in [6], in experiment [7], in experiment [8] and in experiment [10] was “inactive” in each case.
Consider `c1csc(-c2ccc(-c3cccs3)s2)c1`, for which the call in experiment [1], in experiment [3], in experiment [4] and in experiment [5] was inactive. For the same molecule, the Potency entry in [2], in [7], in experiment [16] and in [14] was “inactive” each time. In addition, the values for the Potency in experiment [18] and in experiment [9] were 49 µM (active) and 68.6 µM (active), respectively.
